Test results published in PubChem BioAssay.
Calls of active or inactive are those of the source.

Legend:
Albumin (Bos taurus) = Albumin (Bos taurus) (UniProt P02769); experiment: bovine serum albumin binders on microarray, profiling panel, artefact control for SMM control protein annotation, biochemical, small-molecule microarray, Alexa647 label, 635/667 nm fluorescence (AID 1118); details: BSA-A647 binding, fluorescence 635 nm, higher = more signal;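 further: score merges 667 nm emission intensity and signal-to-noise per printed compound spot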
[1] = small-molecule microarray binders of probe aXIP, primary screen, biochemical, NeuroSMM set, 635/667 nm fluorescence (AID 1119); details: higher = more signal, called active from +8 up or from −8 down;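 further: probe is the protein aXip251-270 applied at 1 µg/mL to compound-printed slides; binding of probe to printed compounds measured as 667 nm fluorescence plus signal to noise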
[2] = small-molecule binders of probe aNOTCH3, primary screen, biochemical, small-molecule microarray, 635/667 nm fluorescence (AID 1120); details: higher = more signal;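 further: probe is a biotin-tagged antibody raised against NOTCH3 rather than NOTCH3 protein; score merges spot fluorescence near 667 nm with spot signal to noise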
[3] = small-molecule binders of probe aNOTCH2, primary screen, biochemical, small-molecule microarray, 635/667 nm fluorescence (AID 1121); details: higher = more signal;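 further: score merges feature fluorescence read at 667 nm with its signal to noise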
[4] = biological target: Carbonic anhydrase 2 (Homo sapiens) (UniProt P00918); experiment: CAII small-molecule binders, profiling panel, biochemical, small-molecule microarray, Alexa647-labelled CAII (AID 1122); details: CAII-A647 binding fluorescence, higher = more signal
[5] = COS7 lysate on small-molecule microarray, probe aHis, 635 nm (AID 1123); details: COS7 cell lysate, fluorescence, higher = more signal;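 further: z-score combines 667nm fluorescence intensity with signal-to-noise per printed compound spot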
[6] = compound binding in COS7 lysate, probe aLAP1, primary screen, cell lysate, small-molecule microarray (AID 1124); details: probe aLAP1, fluorescence, higher = more signal;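 further: lysate comes from COS7 cells expressing LAP1 and is applied at 0.3 µg/mL; score merges spot fluorescence near 667 nm with signal-to-noise over triplicate slides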
Sam68 (KHDRBS1) = experiment: Sam68 small-molecule binders, primary screen, biochemical, small-molecule microarray, 635 nm fluorescence (AID 1125); details: small-molecule microarray binding, higher = more signal;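 further: score merges 667 nm channel intensity with signal to noise over triplicate slides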
[7] = test system: Chordin-like protein 2 (CHRDL2); experiment: CHRDL2 small-molecule binders, primary screen, biochemical, small-molecule microarray, 635 nm fluorescence (AID 1126); details: small-molecule microarray binding, fluorescence 635 nm; higher = more signal;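 further: printed compound slides probed with Chrdl2 protein at 4 µg/mL for 1 h at 4 C; score merges 667 nm emission intensity with signal to noise over three replicate slides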
[8] = biological target: Concanavalin-A (Canavalia ensiformis) (UniProt P02866); experiment: ConA small-molecule binders, primary screen, artefact control for SMM control protein annotation, biochemical, small-molecule microarray, Alexa647 label, 635 nm (AID 1127); details: ConA-A647 binding fluorescence, higher = more signal;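 further: z combines 667 nm emission intensity with signal-to-noise across three replicate slides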
[9] = anti-His antibody binders, primary screen, artefact control for SMM control protein annotation, biochemical, small-molecule microarray, 635 nm fluorescence (AID 1128); details: anti-His Alexa647 antibody binding, higher = more signal;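 further: score merges feature fluorescence with signal-to-noise for each printed compound spot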
[10] = test system: Human papillomavirus type 1a E7 protein (residues 1-88); experiment: HPV1a E7 small-molecule binders, primary screen, biochemical, small-molecule microarray, residues 1-88, 635 nm (AID 1129); details: small-molecule microarray binding, fluorescence 635 nm; higher = more signal
[11] = biological target: Focal adhesion kinase 1 (Homo sapiens) (UniProt Q05397); experiment: small-molecule microarray binders of FAK, primary screen, biochemical, 635/667 nm fluorescence, BSA, DTT (AID 1130); details: PTK2 binding, 635 nm fluorescence, higher = more signal;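 further: composite of spot emission at 667 nm and signal to noise over triplicate slides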
[12] = test system: Fibrinogen (Alexa647-labelled); experiment: fibrinogen binders on compound microarrays, profiling panel, artefact control for SMM control-protein annotation, biochemical, small-molecule microarray, 635/667 nm fluorescence (AID 1131); details: fibrinogen-A647 binding fluorescence, higher = more signal;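 further: z-score merges 667 nm fluorescence with per-spot signal-to-noise over triplicate slides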
[13] = biological target: Follistatin (Homo sapiens) (UniProt P19883); experiment: follistatin binders on small-molecule microarrays, primary screen, biochemical, small-molecule microarray, 635/667 nm fluorescence (AID 1132); details: FST binding, 635 nm fluorescence, higher = more signal
[14] = biological target: Fibroblast growth factor 2 (Homo sapiens) (UniProt P09038); experiment: FGF2 binders on small-molecule microarrays, primary screen, biochemical, small-molecule microarray, 635/667 nm fluorescence (AID 1133); details: small-molecule microarray binding, FGF2, fluorescence 635/667; higher = more signal
[15] = mitochondrial membrane potential change in A549 cells, profiling panel, cell-based, JC-1 fluorescence, basal, 24 h, 100 nL (AID 1138); details: higher = more signal;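 further: A549 lung adenocarcinoma cells under basal conditions with no added stimulus; test concentration not given here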
Lefty1 = Lefty1 binders on small-molecule microarrays, primary screen, biochemical, small-molecule microarray, 635/667 nm fluorescence (AID 1139); details: small-molecule microarray binding, fluorescence 635/667; higher = more signal
[16] = test system: wheat germ agglutinin (Triticum aestivum), Alexa647-labelled; experiment: wheat germ agglutinin binders on compound microarrays, profiling panel, artefact control for SMM control-protein annotation, biochemical, small-molecule microarray, 635/667 nm fluorescence (AID 1140); details: WGA-A647 binding, 635 nm fluorescence, higher = more signal;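 further: score merges 667 nm feature emission with signal to noise over triplicate slides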
[17] = biological target: Luciferin 4-monooxygenase (Photinus pyralis) (UniProt P08659); experiment: firefly luciferase enzyme inhibitors, primary screen, biochemical, luminescence, purified enzyme, 2006 set (AID 1141); details: SteadyGlo luminescence, 30 min, higher = more signal, called active from +8 up or from −8 down;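 further: cell-free assay with purified firefly luciferase at 100 ng per well in PBS; test concentration not given here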
Sequence of Luciferin 4-monooxygenase (Photinus pyralis) (P08659 whole entry, looked up): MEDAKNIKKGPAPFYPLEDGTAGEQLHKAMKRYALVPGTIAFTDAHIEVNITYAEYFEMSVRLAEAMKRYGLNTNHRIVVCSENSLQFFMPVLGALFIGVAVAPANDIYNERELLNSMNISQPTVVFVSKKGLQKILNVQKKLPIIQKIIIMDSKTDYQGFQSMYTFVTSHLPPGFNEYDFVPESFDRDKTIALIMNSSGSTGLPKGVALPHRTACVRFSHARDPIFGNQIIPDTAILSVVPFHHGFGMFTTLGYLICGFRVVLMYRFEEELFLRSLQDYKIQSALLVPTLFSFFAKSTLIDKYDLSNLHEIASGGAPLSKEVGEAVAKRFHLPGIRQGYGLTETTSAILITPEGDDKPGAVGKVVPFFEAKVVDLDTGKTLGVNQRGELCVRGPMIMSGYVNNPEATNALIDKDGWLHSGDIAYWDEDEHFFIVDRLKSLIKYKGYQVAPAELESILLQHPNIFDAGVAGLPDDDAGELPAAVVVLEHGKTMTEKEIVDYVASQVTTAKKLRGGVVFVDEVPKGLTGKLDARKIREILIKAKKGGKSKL

Sequence of Follistatin (Homo sapiens) (P19883 whole entry, looked up): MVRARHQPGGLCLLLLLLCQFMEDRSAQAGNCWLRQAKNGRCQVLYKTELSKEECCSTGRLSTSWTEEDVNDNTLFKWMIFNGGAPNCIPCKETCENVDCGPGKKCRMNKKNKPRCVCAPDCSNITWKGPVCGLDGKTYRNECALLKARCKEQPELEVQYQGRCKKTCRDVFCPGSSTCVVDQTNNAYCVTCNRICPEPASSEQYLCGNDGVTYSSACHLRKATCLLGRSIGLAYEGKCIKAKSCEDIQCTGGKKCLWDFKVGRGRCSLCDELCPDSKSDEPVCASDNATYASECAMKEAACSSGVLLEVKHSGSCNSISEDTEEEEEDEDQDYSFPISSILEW
Sequence of Fibroblast growth factor 2 (Homo sapiens) (P09038 whole entry, looked up): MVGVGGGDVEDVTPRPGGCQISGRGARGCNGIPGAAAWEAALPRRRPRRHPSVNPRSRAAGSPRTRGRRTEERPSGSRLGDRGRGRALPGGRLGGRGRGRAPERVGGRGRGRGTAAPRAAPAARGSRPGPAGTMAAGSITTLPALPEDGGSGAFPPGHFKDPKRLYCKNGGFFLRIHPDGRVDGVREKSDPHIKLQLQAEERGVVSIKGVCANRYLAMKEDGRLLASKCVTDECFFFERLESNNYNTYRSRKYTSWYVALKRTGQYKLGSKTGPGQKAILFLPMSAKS
Sequence of Albumin (Bos taurus) (P02769 whole entry, looked up): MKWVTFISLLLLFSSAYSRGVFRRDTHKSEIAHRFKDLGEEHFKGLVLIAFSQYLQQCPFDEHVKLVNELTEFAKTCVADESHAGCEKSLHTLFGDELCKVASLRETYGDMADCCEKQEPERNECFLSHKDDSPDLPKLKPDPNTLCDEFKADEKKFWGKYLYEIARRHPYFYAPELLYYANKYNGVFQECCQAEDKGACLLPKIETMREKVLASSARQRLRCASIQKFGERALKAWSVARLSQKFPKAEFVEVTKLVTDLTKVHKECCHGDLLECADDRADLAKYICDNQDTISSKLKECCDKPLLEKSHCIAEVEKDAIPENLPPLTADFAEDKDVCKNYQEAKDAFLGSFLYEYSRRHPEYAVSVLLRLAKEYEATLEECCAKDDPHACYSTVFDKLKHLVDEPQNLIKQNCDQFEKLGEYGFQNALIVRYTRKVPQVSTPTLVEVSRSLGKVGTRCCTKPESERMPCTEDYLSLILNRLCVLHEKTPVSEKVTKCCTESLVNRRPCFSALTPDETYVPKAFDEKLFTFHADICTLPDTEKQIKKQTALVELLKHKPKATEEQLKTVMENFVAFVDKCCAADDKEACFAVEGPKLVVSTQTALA
Sequence of Concanavalin-A (Canavalia ensiformis) (P02866 whole entry, looked up): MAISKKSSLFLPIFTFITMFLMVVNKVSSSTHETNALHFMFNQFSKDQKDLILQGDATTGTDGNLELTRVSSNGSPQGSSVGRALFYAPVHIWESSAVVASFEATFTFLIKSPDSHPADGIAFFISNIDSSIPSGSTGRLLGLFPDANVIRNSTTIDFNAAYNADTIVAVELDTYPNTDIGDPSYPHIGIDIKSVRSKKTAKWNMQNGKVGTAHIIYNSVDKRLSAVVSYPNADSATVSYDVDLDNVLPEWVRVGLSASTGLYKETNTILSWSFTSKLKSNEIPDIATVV
Sequence of Focal adhesion kinase 1 (Homo sapiens) (Q05397 whole entry, looked up): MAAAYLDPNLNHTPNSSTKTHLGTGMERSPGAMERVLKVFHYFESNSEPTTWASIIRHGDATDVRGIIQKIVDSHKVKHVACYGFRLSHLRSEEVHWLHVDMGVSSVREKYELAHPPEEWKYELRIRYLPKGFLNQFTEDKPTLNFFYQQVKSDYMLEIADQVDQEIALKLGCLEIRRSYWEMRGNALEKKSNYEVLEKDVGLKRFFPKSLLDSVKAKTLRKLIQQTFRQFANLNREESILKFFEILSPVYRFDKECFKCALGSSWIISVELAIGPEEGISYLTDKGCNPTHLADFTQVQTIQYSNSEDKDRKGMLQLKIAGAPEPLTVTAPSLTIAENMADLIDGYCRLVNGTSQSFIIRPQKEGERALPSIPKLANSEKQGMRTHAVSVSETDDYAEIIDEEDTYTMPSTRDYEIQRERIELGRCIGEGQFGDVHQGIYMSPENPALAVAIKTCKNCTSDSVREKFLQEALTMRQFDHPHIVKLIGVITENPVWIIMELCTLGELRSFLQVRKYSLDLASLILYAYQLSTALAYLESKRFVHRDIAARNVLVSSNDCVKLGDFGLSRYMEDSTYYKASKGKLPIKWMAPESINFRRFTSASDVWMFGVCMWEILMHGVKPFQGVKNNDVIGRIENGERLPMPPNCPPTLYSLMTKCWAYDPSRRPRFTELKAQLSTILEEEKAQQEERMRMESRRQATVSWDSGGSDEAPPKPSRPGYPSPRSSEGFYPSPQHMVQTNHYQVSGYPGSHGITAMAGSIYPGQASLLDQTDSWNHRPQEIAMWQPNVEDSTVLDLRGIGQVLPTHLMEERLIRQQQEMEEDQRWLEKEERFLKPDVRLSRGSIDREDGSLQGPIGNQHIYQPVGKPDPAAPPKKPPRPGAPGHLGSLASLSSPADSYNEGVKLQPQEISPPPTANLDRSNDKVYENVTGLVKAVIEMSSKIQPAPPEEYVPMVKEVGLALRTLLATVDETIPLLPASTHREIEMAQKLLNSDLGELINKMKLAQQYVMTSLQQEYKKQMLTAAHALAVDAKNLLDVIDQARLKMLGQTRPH

Structure (SMILES)	composite z-score (Albumin (Bos taurus))	composite Z-score [1]	composite z-score [2]	composite z-score [3]	composite z-score [4]	composite z-score [5]	composite z-score [6]	composite z-score (Sam68 (KHDRBS1))	composite z-score [7]	composite z-score [8]	composite z-score [9]	composite z-score [10]	composite z-score [11]	composite z-score [12]	composite z-score [13]	composite z-score [14]	z-score [15]	composite z-score (Lefty1)	composite z-score [16]	z-score [17]
COC(=O)[C@H](C)NC(=O)CCC1CC(OC(=O)NCc2ccc3c(c2)OCO3)CC2(CCCC(COC(=O)NCCCN3CCCC3=O)O2)O1 (stereo not given in full)	0.328	0.3 (inactive)	0.186	-0.293	0.167	0.639	0.261	1.26	0.826	0.872	0.23	1.03	0.174	0.861	0.602	1.42	-0.224	0.777	0.364	0.906 (inactive)
COC(=O)[C@H](C)NC(=O)CCC1CC(OC(=O)NCc2cccc3ccccc23)CC2(CCCC(COC(=O)NCc3cccc(C(F)(F)F)c3)O2)O1 (stereo not given in full)	0.845	0.15 (inactive)	0.106	-0.0846	0.15	1.78	0.0331	1.31	0.293	1.12	1.12	0.818	0.0625	0.83	0.928	0.657	1.43	0.526	0.48	-0.552 (inactive)
CC(=O)OC[C@H]1O[C@@H](ON=C(C)C)[C@H](OC(C)=O)[C@@H](OC(C)=O)[C@@H]1OC(C)=O	-0.727	-1.02 (inactive)	-0.0178	-0.0272	-0.755	-0.775	0.694	-0.743	-0.736	-1.09	0.759	-1.41	-0.242	-0.515	-1.27	-0.109	-0.191	-1.03	-0.88	0.316 (inactive)
CCN1C(=O)[C@H]2[C@H]3[C@H](O)[C@H](O)CC(=NOC(C)CN4CCCc5nc(C)c(C)cc54)[C@@H]3CC[C@H]2C1=O (stereo not given in full)	-0.558	0.635 (inactive)	0.148	0.0137	0.014	-0.0995	0.284	1.05	0.893	-0.471	-0.245	0.509	0.335	0.116	0.703	0.462	0.623	0.737	-0.393	0.126 (inactive)
CC(CCN1CCCCc2nc(C)c(C)cc21)=NO[C@H](C)c1cn([C@@H]2COC[C@H]2O)nn1	0.43	-1.61 (inactive)	0.156	0.0097	0.616	0.298	0.0986	1.2	1.49	0.685	0.968	0.12	0.422	0.41	1.26	1.33	-0.624	1.38	-0.0522	1.05 (inactive)
